Tests used:
Experiment in all cases: DAPPL (digital affinity profiling via proximity ligation, sequencing); 10 mM Tris-HCl pH 7.5, 50 mM NaCl, 1 mM DTT, 4% glycerol, room temperature, 30 min; GST-TFs on glutathione beads, 16-mer random dsDNA library, 0.1% formaldehyde crosslink after washing; high values mean tight binding
Conditions in all cases: protein: recombinant; tags: N-terminal GST; dsDNA, one strand shown
ELK1 = molecular target: T1, ELK1 (Homo sapiens, UniProt P19419 1-428)
T1 sequence: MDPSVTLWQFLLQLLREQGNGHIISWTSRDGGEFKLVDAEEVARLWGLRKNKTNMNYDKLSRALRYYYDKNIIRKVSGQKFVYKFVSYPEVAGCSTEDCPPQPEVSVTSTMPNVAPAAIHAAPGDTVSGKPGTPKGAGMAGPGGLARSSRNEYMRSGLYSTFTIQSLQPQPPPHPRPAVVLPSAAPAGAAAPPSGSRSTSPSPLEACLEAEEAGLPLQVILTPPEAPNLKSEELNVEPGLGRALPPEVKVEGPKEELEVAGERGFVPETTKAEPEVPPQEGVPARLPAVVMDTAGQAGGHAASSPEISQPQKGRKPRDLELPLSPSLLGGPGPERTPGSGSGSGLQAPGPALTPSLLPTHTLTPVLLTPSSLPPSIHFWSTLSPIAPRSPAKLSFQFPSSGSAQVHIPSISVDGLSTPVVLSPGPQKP
Method in brief: (§1)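 Pools were built from human transcription factors expressed in yeast as GST fusions, captured on glutathione beads and DNA-barcoded, along with a tag-only sample. Incubation with 200 nmole of a 16-mer random double-stranded DNA library lasted 30 min at room temperature in Tris/NaCl/DTT/glycerol buffer, and was followed by washing, 0.1% formaldehyde crosslinking, proximity ligation, PCR amplification and Illumina NextSeq500 sequencing. Binding signal is the quotient of each hexamer's read frequency for a factor and its frequency for the tag-only sample.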

ELF1 = ELF1 (Homo sapiens, UniProt P32519 1-619)
Sequence of ELF1 (P32519 whole entry): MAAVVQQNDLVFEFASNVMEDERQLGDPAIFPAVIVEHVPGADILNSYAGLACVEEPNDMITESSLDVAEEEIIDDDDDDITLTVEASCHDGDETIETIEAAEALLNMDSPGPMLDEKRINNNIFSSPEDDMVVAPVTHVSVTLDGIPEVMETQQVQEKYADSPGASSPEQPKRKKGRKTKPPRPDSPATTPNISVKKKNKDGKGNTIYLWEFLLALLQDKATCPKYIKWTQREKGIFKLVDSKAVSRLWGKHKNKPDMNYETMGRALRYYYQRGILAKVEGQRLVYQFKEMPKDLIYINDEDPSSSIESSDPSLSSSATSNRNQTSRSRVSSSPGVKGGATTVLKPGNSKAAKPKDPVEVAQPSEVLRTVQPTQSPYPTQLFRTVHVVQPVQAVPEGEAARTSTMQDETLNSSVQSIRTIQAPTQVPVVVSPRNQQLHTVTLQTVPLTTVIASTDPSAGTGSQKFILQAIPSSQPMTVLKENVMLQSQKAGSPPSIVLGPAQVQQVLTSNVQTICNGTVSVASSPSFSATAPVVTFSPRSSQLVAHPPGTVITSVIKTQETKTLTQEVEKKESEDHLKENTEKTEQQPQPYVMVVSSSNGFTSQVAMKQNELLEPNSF
Method in brief: as §1

EHF = molecular target: T2, EHF (Homo sapiens, UniProt Q9NZC4 1-300)
T2 sequence: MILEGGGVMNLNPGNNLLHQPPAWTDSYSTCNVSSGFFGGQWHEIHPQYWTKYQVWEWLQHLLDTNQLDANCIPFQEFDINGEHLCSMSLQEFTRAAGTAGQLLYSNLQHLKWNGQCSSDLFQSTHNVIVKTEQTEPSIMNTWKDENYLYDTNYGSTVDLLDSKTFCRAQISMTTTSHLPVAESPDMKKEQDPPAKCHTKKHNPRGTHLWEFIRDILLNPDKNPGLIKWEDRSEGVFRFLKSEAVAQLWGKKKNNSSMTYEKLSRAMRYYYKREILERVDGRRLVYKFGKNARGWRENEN
Method in brief: as §1

SPI1 = SPI1 (Homo sapiens, UniProt P17947 1-270)
Method in brief: as §1

FEV = molecular target: T3, FEV (Homo sapiens, UniProt Q99581 1-238)
T3 sequence: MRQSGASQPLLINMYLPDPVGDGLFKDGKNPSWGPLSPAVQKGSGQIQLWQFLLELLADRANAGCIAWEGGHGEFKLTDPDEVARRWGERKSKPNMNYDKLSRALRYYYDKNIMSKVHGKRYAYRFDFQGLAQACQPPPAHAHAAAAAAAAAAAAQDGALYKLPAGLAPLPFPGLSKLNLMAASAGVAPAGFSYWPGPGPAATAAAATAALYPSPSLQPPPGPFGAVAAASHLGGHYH
Method in brief: as §1

ETV5 = ETV5 (Homo sapiens, UniProt P41161 1-510)
Sequence of ETV5 (P41161 whole entry): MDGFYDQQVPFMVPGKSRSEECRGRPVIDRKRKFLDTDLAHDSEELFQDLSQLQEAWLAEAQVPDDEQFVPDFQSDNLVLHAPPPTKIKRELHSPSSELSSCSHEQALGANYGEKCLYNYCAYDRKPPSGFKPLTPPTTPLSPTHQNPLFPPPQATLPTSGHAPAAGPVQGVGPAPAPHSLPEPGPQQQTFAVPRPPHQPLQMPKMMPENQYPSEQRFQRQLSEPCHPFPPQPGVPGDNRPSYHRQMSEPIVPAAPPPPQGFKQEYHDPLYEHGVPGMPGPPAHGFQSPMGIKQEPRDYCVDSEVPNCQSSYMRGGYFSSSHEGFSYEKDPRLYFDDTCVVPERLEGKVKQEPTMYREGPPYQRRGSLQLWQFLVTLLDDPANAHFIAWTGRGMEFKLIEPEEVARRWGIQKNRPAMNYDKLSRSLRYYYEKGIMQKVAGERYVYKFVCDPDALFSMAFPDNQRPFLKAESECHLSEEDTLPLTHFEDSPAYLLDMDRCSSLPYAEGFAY
Method in brief: as §1

ELK4 = molecular target: T4, ELK4 (Homo sapiens, UniProt P28324-2 1-405)
T4 sequence: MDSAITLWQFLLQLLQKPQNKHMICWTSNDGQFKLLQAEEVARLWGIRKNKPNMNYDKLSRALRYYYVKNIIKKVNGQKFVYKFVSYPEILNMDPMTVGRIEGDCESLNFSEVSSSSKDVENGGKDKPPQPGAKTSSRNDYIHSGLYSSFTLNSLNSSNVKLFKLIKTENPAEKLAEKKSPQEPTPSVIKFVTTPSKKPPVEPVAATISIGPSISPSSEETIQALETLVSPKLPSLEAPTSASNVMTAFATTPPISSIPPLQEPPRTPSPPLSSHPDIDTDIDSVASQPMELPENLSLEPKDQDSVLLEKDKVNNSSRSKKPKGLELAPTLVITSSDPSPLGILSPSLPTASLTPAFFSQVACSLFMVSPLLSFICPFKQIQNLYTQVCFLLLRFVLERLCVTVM
Method in brief: as §1

ERF = molecular target: T5, ERF (Homo sapiens, UniProt P50548 1-548)
T5 sequence: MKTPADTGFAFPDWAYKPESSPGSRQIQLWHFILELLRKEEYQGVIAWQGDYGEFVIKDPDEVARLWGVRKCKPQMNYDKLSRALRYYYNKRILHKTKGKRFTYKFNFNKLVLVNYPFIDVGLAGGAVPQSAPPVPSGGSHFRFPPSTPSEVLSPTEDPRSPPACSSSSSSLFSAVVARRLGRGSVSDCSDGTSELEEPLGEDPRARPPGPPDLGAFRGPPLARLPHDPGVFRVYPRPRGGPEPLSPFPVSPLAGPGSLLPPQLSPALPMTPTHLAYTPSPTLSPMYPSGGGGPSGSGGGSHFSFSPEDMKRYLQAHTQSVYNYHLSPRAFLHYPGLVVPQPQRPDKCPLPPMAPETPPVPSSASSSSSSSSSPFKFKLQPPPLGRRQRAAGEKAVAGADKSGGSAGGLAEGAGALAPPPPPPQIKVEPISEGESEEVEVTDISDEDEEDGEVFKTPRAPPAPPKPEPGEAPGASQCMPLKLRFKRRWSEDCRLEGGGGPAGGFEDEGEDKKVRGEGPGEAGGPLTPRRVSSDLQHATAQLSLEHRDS
Method in brief: as §1

ETV7 = molecular target: T6, ETV7 (Homo sapiens, UniProt Q9Y603 1-341)
T6 sequence: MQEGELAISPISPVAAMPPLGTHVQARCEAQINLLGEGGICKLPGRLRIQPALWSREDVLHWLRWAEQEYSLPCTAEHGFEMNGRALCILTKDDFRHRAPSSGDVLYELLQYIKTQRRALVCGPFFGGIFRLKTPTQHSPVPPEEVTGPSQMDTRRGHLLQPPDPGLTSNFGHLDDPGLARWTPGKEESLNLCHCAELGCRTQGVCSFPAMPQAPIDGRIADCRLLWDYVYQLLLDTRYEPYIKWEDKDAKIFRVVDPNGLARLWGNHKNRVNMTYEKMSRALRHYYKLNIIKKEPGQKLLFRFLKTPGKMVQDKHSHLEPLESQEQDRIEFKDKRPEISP
Method in brief: as §1

ETV3 = molecular target: T7, ETV3 (Homo sapiens, UniProt P41162-2 1-143)
T7 sequence: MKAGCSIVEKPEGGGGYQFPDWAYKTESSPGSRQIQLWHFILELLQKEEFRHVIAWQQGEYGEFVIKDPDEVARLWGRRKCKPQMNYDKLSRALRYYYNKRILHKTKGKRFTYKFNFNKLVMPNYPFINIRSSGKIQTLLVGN
Method in brief: as §1

GABPA = molecular target: T8, GABPA (Homo sapiens, UniProt Q06546 1-454)
T8 sequence: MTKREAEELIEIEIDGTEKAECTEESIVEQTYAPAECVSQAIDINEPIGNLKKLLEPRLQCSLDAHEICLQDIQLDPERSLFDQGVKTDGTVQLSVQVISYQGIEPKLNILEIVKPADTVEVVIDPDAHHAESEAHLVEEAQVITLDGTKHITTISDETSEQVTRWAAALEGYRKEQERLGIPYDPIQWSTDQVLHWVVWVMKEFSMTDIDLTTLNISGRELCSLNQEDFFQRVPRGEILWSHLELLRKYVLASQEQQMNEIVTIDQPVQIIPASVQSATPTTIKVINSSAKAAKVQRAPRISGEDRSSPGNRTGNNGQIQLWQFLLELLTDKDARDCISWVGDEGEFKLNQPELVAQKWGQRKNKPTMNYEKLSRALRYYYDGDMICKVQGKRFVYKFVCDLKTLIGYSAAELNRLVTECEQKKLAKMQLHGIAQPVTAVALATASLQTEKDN
Method in brief: as §1

ERG = molecular target: T9, ERG (Homo sapiens, UniProt P11308 1-479)
T9 sequence: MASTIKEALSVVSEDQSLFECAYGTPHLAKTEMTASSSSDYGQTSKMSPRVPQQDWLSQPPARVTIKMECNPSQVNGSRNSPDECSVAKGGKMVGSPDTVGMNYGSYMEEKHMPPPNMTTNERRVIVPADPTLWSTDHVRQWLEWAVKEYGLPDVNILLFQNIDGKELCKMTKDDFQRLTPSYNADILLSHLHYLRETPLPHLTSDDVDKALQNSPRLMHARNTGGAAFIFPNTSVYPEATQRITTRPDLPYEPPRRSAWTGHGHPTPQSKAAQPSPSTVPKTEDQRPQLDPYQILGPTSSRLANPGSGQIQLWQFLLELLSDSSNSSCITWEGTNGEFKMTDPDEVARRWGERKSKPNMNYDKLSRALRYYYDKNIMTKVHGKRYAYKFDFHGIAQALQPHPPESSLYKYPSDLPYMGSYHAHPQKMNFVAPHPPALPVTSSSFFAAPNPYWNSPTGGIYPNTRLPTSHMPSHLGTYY
Method in brief: as §1

SPIB = SPIB (Homo sapiens, UniProt Q01892 1-262)
Sequence of SPIB (Q01892 whole entry): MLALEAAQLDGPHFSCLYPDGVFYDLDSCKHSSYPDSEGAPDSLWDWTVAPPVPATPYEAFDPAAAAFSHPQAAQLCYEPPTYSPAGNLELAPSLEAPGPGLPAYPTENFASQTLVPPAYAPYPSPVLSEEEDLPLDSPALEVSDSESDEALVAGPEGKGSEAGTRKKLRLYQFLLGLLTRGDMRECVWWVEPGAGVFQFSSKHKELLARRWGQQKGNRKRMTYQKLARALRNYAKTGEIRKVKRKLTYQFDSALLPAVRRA
Method in brief: as §1

ELF4 = ELF4 (Homo sapiens, UniProt Q99607 1-663)
Sequence of ELF4 (Q99607 whole entry): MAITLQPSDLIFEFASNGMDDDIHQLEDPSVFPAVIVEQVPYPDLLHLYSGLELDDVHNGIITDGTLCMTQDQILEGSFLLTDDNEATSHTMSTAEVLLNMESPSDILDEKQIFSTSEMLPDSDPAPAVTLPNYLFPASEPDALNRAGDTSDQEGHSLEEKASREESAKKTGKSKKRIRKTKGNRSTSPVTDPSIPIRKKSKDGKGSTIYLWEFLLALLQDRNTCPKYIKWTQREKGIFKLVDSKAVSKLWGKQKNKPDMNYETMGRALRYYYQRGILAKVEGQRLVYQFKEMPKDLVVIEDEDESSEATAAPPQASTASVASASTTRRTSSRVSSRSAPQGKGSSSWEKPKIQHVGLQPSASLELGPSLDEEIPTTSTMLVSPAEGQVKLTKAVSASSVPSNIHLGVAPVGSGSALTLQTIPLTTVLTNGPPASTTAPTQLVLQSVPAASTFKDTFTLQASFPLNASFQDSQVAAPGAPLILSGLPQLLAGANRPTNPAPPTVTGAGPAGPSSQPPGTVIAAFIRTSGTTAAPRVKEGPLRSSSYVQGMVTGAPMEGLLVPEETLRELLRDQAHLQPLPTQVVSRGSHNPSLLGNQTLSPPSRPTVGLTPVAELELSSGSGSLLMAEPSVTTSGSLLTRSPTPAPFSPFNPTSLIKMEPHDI
Method in brief: as §1

ETV1 = ETV1 (Homo sapiens, UniProt P50549 1-477)
Sequence of ETV1 (P50549 whole entry): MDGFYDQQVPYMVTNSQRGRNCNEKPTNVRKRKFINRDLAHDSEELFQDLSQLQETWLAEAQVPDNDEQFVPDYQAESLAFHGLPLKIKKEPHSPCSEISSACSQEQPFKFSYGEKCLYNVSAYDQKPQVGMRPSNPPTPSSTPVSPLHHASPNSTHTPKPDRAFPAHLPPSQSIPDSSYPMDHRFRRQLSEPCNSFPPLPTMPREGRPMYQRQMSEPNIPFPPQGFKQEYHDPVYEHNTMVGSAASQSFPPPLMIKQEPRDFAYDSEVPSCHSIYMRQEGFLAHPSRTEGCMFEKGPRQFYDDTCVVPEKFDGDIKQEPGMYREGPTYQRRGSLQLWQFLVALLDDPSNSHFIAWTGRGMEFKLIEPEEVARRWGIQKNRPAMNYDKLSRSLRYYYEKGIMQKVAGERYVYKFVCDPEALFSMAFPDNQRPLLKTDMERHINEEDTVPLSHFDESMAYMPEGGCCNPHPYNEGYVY
Method in brief: as §1

ETV3L = molecular target: T10, ETV3L (Homo sapiens, UniProt Q6ZN32 1-361)
T10 sequence: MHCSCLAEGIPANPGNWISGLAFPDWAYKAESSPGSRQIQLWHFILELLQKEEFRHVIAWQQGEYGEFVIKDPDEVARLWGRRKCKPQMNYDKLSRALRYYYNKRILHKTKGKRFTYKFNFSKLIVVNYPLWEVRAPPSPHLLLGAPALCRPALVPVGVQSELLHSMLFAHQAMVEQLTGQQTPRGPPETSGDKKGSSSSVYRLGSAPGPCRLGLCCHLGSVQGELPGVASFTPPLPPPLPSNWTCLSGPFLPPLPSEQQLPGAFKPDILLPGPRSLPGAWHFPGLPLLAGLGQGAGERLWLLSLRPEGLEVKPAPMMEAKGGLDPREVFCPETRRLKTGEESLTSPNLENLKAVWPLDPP
Method in brief: as §1

ETS2 = molecular target: T11, ETS2 (Homo sapiens, UniProt P15036 1-469)
T11 sequence: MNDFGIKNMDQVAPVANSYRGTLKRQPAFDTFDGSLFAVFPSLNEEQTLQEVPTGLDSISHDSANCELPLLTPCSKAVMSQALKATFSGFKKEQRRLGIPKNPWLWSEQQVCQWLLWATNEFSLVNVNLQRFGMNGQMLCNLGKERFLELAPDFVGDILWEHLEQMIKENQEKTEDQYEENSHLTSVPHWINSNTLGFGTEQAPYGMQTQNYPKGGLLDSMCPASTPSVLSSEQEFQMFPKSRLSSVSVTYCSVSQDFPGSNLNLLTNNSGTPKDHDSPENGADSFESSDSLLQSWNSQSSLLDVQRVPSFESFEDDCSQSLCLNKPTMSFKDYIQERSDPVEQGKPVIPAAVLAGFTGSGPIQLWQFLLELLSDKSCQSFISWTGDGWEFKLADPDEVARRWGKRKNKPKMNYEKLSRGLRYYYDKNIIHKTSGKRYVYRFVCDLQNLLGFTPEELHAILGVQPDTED
Method in brief: as §1

Sequence | binding signal (ELK1) | binding signal (ELF1) | binding signal (EHF) | binding signal (SPI1) | binding signal (FEV) | binding signal (ETV5) | binding signal (ELK4) | binding signal (ERF) | binding signal (ETV7) | binding signal (ETV3) | binding signal (GABPA) | binding signal (ERG) | binding signal (SPIB) | binding signal (ELF4) | binding signal (ETV1) | binding signal (ETV3L) | binding signal (ETS2)
GCTAAC | 1.1 fold enrichment (6-mer frequency, TF over GST control) | 1.04 fold enrichment (6-mer frequency, TF over GST control) | 1.03 fold enrichment (6-mer frequency, TF over GST control) | 1.1 fold enrichment (6-mer frequency, TF over GST control) | 1.03 fold enrichment (6-mer frequency, TF over GST control) | 1.06 fold enrichment (6-mer frequency, TF over GST control) | 1.05 fold enrichment (6-mer frequency, TF over GST control) | 1.03 fold enrichment (6-mer frequency, TF over GST control) | 1.09 fold enrichment (6-mer frequency, TF over GST control) | 1 fold enrichment (6-mer frequency, TF over GST control) | – | – | – | – | – | – | –
AGCGCT | – | 1.05 fold enrichment (6-mer frequency, TF over GST control) | – | – | 1 fold enrichment (6-mer frequency, TF over GST control) | 1.01 fold enrichment (6-mer frequency, TF over GST control) | – | 1.04 fold enrichment (6-mer frequency, TF over GST control) | – | 1.01 fold enrichment (6-mer frequency, TF over GST control) | 1.04 fold enrichment (6-mer frequency, TF over GST control) | 1.02 fold enrichment (6-mer frequency, TF over GST control) | 1.09 fold enrichment (6-mer frequency, TF over GST control) | 1.06 fold enrichment (6-mer frequency, TF over GST control) | 1.02 fold enrichment (6-mer frequency, TF over GST control) | 1.08 fold enrichment (6-mer frequency, TF over GST control) | 1.09 fold enrichment (6-mer frequency, TF over GST control)
